# The list is not random: actives were taken first. Their share in the collection is about 10%.
# HP1b chromo inh: HP1-beta chromodomain-methylated histone interaction inhibition; P83916; AlphaScreen HP1-beta / biotin-H3K9me3 peptide binding; Potency, µM (series often up to 114 µM), inactives show top-dose activity change, negative = inhibition, hits mostly inhibitors; actives 0.56% (n = 390,000); also: nearly all actives have a fitted effect of over 70% in size
#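 HP1-beta protein (50 nM final) preincubated 30 min at room temperature with biotinylated H3(1-18)K9me3 peptide (50 nM) in PBS pH 7.4, 0.01% Tween-20, then compound added for 30 min. AlphaScreen streptavidin donor/nickel chelate acceptor beads (10 ug/mL final), 30 min dark, luminescence read.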
# L3MBTL1 inh: inhibitors of human L3MBTL1; Potency, µM (top dose mostly 57.1 µM), for the others: top-dose activity, negative = inhibition, hits mostly inhibitors; AlphaScreen L3MBTL1–H3K9me1 peptide binding; actives 0.66% (n = 230,000); also: % is scaled to controls: 0 for no effect and ±100 for the full control effect; nearly all actives have a fitted effect of over 60% in size
#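 Displacement of a biotinylated histone H3(1-15) peptide monomethylated at Lys9 (75 nM) from L3MBTL1 (50 nM) was measured by AlphaScreen after a 30 min room-temperature compound incubation; cefsulodin titration served as intraplate control.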
# G9a block: G9a (human) methyltransferase inhibition | Q96KQ7 | G9a H3K9 monomethylation, AlphaScreen, 2 h | Potency, µM (titrated, usually from 102 µM), for inactives: top-dose activity, negative = inhibition, most hits filed as inhibitors | actives 8.8% (n = 350,000) | AID 504332; also: % is scaled to controls: 0 for no effect and ±100 for the full control effect; nearly all actives have a fitted effect of over 75% in size
#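 Enzyme 20 nM + cpd, 15 min RT; add b-H3K9 pep 500 nM / SAM 20 uM; 2 h RT; anti-H3K9me1 Ab 0.5 ug/mL + SA donor / anti-rabbit acceptor beads 20 ug/mL each, 10 min; AlphaScreen read.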
# JMJD2A Tudor: JMJD2A Tudor domain (human) inhibition; O75164; AlphaScreen JMJD2A-Tudor / H3K4me3 peptide binding; Potency, µM (doses to about 114 µM), without a hit: top-dose activity change, negative = inhibition, hits mostly inhibitors; actives 4.4% (n = 390,000); also: % is scaled to controls: 0 for no effect and ±100 for the full control effect; nearly all actives have a fitted effect of over 50% in size
# GLS inhibitor: inhibitors of human glutaminase (GLS) | GLS enzymatic activity, qHTS titration | Potency, µM (doses to about 45.5 µM), for inactives: at the highest dose activity change, negative = inhibition, actives largely listed as inhibitors | actives 0.21% (n = 410,000); also: % is scaled to controls: 0 for no effect and ±100 for the full control effect
# Target sequence (O94925 whole entry, looked up): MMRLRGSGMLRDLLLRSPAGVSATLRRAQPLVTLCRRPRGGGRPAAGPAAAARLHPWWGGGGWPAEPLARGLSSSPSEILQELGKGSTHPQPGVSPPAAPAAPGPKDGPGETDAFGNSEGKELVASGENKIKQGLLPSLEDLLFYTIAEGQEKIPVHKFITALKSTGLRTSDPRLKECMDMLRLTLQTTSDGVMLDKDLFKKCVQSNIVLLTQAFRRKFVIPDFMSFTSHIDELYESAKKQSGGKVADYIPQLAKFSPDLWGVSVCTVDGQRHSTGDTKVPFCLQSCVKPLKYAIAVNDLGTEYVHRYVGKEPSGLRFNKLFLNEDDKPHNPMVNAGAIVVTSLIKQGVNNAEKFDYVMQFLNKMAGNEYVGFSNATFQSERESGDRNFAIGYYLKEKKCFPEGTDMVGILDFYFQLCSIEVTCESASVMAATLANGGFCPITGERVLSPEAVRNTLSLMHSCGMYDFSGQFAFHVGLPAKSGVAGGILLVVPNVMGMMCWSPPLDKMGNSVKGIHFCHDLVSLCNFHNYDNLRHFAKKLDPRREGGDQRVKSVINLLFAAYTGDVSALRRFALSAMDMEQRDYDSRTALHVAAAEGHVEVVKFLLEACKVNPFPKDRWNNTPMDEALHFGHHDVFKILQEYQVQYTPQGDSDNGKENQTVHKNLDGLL
#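 Read-out is an Amplex red fluorescence increase coupled through glutamate oxidase and HRP, measured before and after 30 min room-temperature incubation. hKGA is in 45 mM KH2PO4 (pH 8.2) with 0.02% Tween-20; glutamine added as 1mM solution.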
# BAZ2B block: blocks human BAZ2B; AlphaScreen BAZ2B-H3K14Ac peptide displacement; AID 504333; actives 4.4% (n = 360,000); Q9UIF8; Potency, µM (series often up to 114 µM), without a hit: at the top dose activity change, negative = inhibition, hits mostly inhibitors; also: % is scaled to controls: 0 for no effect and ±100 for the full control effect; nearly all actives have a fitted effect of over 60% in size
#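 Compounds, titrated to a top concentration of 110 uM, were incubated 30 min at room temperature with preformed BAZ2B/acetyl-K14 H3 peptide complex (50 nM each). Proximity signal was measured by AlphaScreen after 20 min with beads.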
# Starred values were filed as active, the others as inactive; ? = inconclusive; nt = no result shown; ! = not active in a repeat; [ ] = dose if it differs, or a comment. Calls follow the shape of the dose curve; as a rule, active = well fitted curve in the direction sought with a large enough effect; inconclusive = small, poorly fitted or top-dose-only effect, or another doubt; inactive = no such curve, though single readings can be large; an effect the other way counts as inactive or inconclusive. Potency is read from the fitted curve at half-maximal effect.
SMILES,HP1b chromo inh,L3MBTL1 inh,G9a block,JMJD2A Tudor,GLS inhibitor,BAZ2B block
Cc1c(NC(=O)c2c(NC(=O)CNC3CC3)sc3c2CCCC3)c(=O)n(-c2ccccc2)n1C,0.2%,-0.1%,?,56.2µM*,12.8%,?
O=C(/C=C/c1ccc(F)cc1)N1CCCN(C(=O)/C=C/c2ccc(F)cc2)CC1,28.8%,2.9%,10.4%[59 µM],-6.9%,-7.0%,0.2%
COc1ccc(OC)c(C2CC(=O)N(c3cccc(C)c3)C3=C2C(=O)OC3)c1 (stereo not given),6.6%,nt,6.5%[59 µM],-24.6%,0.4%,?
O=C(C1CCC(Cn2c(=O)c3sccc3n(Cc3cccc(F)c3)c2=O)CC1)N1CCCCC1 (stereo not given),22.1%,nt,9.7%[59 µM],-32.3%,0.1%,-18.9%
O=C1CN(C(=O)c2ccccc2C(F)(F)F)C(c2ccccc2)c2cc(F)ccc2N1 (stereo not given),7.1%,nt,9.4%[59 µM],-14.7%,-2.8%,-1.3%
Cc1ccc(CNC(=O)Cc2c(C)c3c(cc(C)c4c(C)coc43)oc2=O)cc1,18.9%,nt,?,-7.5%,-12.5%,-2.0%
Cc1c(CC(=O)N2CCN(C(=O)C3COc4ccccc4O3)CC2)c(=O)oc2cc(O)c(Cl)cc12 (stereo not given),30.0%,nt,3.7%,-3.1%,7.0%,-4.5%[57.1 µM]
CC(C)NS(=O)(=O)c1ccc2nc(NC(=O)c3cncc(Br)c3)sc2c1,17.2%[57 µM],nt,?,-28.6%,0.7%,-0.5%
COc1ccc(NC(=O)/C(Cl)=C(/Cl)S(=O)Cc2ccccc2Cl)cn1 (stereo not given),-19.0%,-11.5%,10µM*,-21.0%,?,-15.7%
CCOC(=O)CN1CCC(c2cc(-c3ccc(Cl)cc3)n[nH]2)CC1,48.4%,nt,7.7%,-4.6%,-4.9%,2.7%
Cc1nn(-c2ccc(N3CCCC3)nn2)c(C)c1CCC(=O)NCc1ccc(F)cc1,75.4%,nt,0.0%[59 µM],-8.3%,2.8%,79.4µM*
COc1ccc(C(C)=O)c(OC(=O)c2ccco2)c1,32.5%,-2.6%,44.7µM*,4.1%,11.3%,?
COc1ccccc1CNc1cc(-c2ccccc2C(F)(F)F)ncn1,nt,nt,-0.4%[0.501 µM],nt,nt,nt
N#CN1CCC(NS(=O)(=O)c2ccc(F)cc2)C1 (stereo not given),nt,nt,nt,-6.8%,nt,nt
COc1ccccc1/C=C\C=N\n1c(-c2ccc(Cl)cc2)n[nH]c1=S,-16.1%,-1.8%,4.47µM*,-31.2%,-4.6%,-10.5%
OC(CNC1Cc2ccccc2C1)COc1ccc(Cl)cc1 (stereo not given),29.7%,nt,-28.2%,-4.3%,-4.2%,-3.8%
Cc1sc(N)nc1-c1ccccc1,-5.6%,0.1%,-49.6%,-30.7%,-3.6%,-12.7%
CCC(C)c1ccc(OCC(=O)Nc2cccc3ccc(C)nc23)cc1 (stereo not given),63.8%,nt,78.4%[59 µM],39.2%,-7.2%,65.7%
Cc1ccc(OCCN2CCN(c3nc(NCc4ccco4)c4ccccc4n3)CC2)cc1,-33.5%,-9.6%,?,56.2µM*,-5.4%,?
CCN1CCSc2ccc(C(=O)NCc3ccc(OC(C)C)cc3)cc21,20.7%,-8.5%,44.7µM*!,-20.4%,1.5%,-32.2%
N#Cc1c(NC(=O)CSc2nnnn2C2CCCCC2)sc2c1CCCC2,11.3%,3.5%,5.5%,-13.6%,12.6%,-5.0%
COc1ccc(C2Nc3ccccc3NC3=C2C(=O)CC(C)(C)C3)cc1OC (stereo not given),22.2%,-4.8%,10.9%,-22.6%,17.0%,-15.0%
O=c1c2ccccc2nc(-c2ccc(Cl)cc2)n1CCCCOc1ccc(F)cc1,94.1%,nt,36.2%[59 µM],50.5%,2.8%,33.2%
CN(Cc1ccccc1)C(=O)c1c[nH]c2ccc(S(=O)(=O)Nc3ccccc3F)cc2c1=O,24.7%,nt,12.8%[59 µM],-25.7%,-16.0%,nt
CCc1nnc(NC(=O)c2sc3nc4c(cc3c2N)CCCCCC4)s1,-3.5%,?,44.7µM*,-24.8%,-6.4%,-11.6%
SMILES,HP1b chromo inh,L3MBTL1 inh,G9a block,JMJD2A Tudor,GLS inhibitor,BAZ2B block
Cn1cc(S(=O)(=O)N2CCCCCC2)cc1C(=O)N1CCN(c2cccc(Cl)c2)CC1,-0.4%[57 µM],nt,4.2%[59 µM],-35.8%,11.7%,?
CC(C)(C)c1ccc(C(=O)NNc2ncnc3c2cnn3-c2ccc(Cl)cc2)cc1,47.1%,nt,9.3%[59 µM],-17.4%,3.7%,-1.8%
COc1ccc(OC)c(NC(=O)N2c3ccccc3Sc3ccccc32)c1,0.8%,nt,?,?,3.0%,?
CC(Oc1ccc(Br)cc1)C(=O)Nc1ccc(S(=O)(=O)NC2=NCCCCC2)cc1 (stereo not given),34.6%,nt,nt,-14.3%,-3.5%,nt
Nc1ncnc2c1ncn2[C@@H]1O[C@H](COP(=O)(O)OP(=O)(O)OC[C@H]2OC(O)[C@H](O)[C@@H]2O)[C@@H](O)[C@H]1O (stereo not given in full),nt,nt,17.1%[59 µM],nt,nt,nt
CCOC(=O)C1=C(C)N=c2s/c(=C\c3ccc(OCC(=O)O)cc3)c(=O)n2C1c1ccccc1OC (stereo not given),-19.2%,nt,-35.5%[2.33 µM],89.1µM*,21.4%,79.4µM*
CNC(=S)NNc1nc(N2CCOCC2)nc(N2CCOCC2)n1,?,12.3%,?,25.1µM*,-8.1%,-6.8%
O=C1C2=C(C(c3ccccc3)=NCCN2)C(c2cccc([N+](=O)[O-])c2)N1c1ccccc1 (stereo not given),-6.9%,-4.5%,5.4%,44.7µM*,-22.5%,-6.3%
CCC1CCc2nc3sc(C(=O)Nc4ccc(C)cc4C)c(N)c3cc2C1 (stereo not given),22.1%,nt,3.2%[59 µM],0.0%,-11.9%,-0.7%
O=C1OC(c2ccc(F)cc2)=C/C1=C\c1ccc([N+](=O)[O-])o1,nt,nt,10µM*,nt,nt,44.7µM*
CC(C)Oc1ccc(C(=O)N/N=C/c2ccc(-c3ccc(S(=O)(=O)Nc4ncccn4)cc3)o2)cc1,-5.7%,nt,50.1µM*,?,-19.5%,?
Cc1ccccc1SCC(=O)OCC(=O)N(C)c1c(N)n(Cc2ccccc2)c(=O)[nH]c1=O,21.3%,20.5%,10µM*,-8.3%,-2.3%,-22.8%
COc1ccc(-n2nc(C(=O)NCCc3ccc(OC)c(OC)c3)c3c4ccccc4n(C)c3c2=O)cc1,43.7%,nt,-33.7%[59 µM],-8.0%,3.2%,nt
COCCN(CCOC)Cc1cc(=O)oc2cc3c(cc12)CCC3,51.8%,-7.9%,50.1µM*,-12.2%,-5.2%,-25.6%
COc1cccc(C(=O)N/N=C/c2ccc(OC)c(COc3ccccc3C(N)=O)c2)c1,31.0%,nt,62.9%,-22.4%,13.4%,-2.5%
Cc1nc2cc(C(F)(F)F)ccc2n1CCNc1nc(-c2ccc(F)cc2)cs1,3.3%,6.3%,28.2µM*,?,7.4%,?
Cn1cnnc1Sc1ccc(C(=O)OCC(=O)Nc2cc(Cl)cc(Cl)c2)cc1[N+](=O)[O-],-8.9%,-16.1%,15.8µM*,?,1.7%,-38.6%
COc1ccccc1Nc1cc(C)nc(Nc2ccccc2OC)n1,7.8%,-10.2%,2.24µM*,-23.4%,-8.9%,?
